The target of this test is Follistatin (Homo sapiens) (UniProt P19883). In words: FST protein binding to printed compounds – biochemical, small-molecule microarray, 635/667 nm fluorescence, primary screen (AID 1132). The following applies: 635 nm fluorescence, higher = more signal.
Chain of Follistatin (Homo sapiens) (P19883 whole entry, looked up): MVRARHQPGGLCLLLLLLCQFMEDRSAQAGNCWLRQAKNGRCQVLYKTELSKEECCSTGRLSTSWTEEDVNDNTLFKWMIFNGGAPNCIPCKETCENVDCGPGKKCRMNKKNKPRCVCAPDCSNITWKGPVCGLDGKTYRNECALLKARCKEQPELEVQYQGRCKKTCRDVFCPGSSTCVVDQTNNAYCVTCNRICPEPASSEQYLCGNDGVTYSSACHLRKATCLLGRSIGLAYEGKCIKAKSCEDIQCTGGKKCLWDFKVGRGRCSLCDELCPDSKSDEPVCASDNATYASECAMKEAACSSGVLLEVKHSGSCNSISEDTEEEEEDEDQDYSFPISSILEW
In turn, `C=CCC(OC(C)=O)[C@@H]1[C@@H](N(Cc2cccc3ccccc23)C(=O)c2cccc3ccccc23)c2cc(OCCCO)ccc2N1C(=O)c1ccc2ccccc2n1` (stereo partly specified) registered a composite z-score of 1.05.

`COc1ccc(C(O)C2C=CC3C(=O)NC(=O)C3N2Nc2ccccn2)cc1OCc1ccccc1` (stereo unspecified) gave a composite z-score of -0.101.

In the case of `CCCN1C(=O)[C@@]2(CCC(=O)OC(C)(C)C)N=C(c3ccc(OCCCO)cc3)O[C@H]2c2ccccc21`, the composite z-score was 1.4.

For the compound `COc1cccc(C(=O)O[C@H]2CC[C@]3(C)C4=C(CCC3C2(C)C)[C@]2(C)CC[C@H]([C@H](C)CCCC(C)C)[C@@]2(C)CC4)c1` (stereo partly specified), the composite z-score was determined as 0.649.

In the case of `COc1cc2c(cc1OC)CN(C(=O)[C@@H]1[C@H]3C(=O)O[C@H](c4ccccc4)[C@H](c4ccccc4)N3[C@H](c3ccccc3OCCO)[C@@]13C(=O)Nc1ccc(C#CCNC(N)=O)cc13)CC2`, the composite z-score came to 0.741.

Compound `CN(C)CCCCNC(=O)[C@H]1C[C@H]2C(=O)N[C@@H](Cc3ccccc3)C(=O)N2[C@H]1c1ccc(O)cc1` showed a composite z-score of 1.34.

In the case of `COc1ccc(CCN2C(=O)[C@@]3(Cc4ccccc42)c2ccccc2C(=O)N(Cc2ccccc2Cl)[C@H]3c2ccc(CO)cc2)cc1`, the composite z-score is -1.1.

`CCCCCCCCCCC(O)C1C=CC2C(=O)N(Cc3ccccc3)C(=O)C2N1n1cnnc1` (stereo unspecified) registered a composite z-score of -0.238.

Consider `COCCOC(=O)N1C(=O)[C@@]2(c3cc(C#CCC(C(=O)OC)C(=O)OC)ccc31)[C@H](C(=O)N1CCN(c3ncccn3)CC1)[C@H]1C(=O)O[C@H](c3ccccc3)[C@H](c3ccccc3)N1[C@@H]2c1ccc(OCCO)cc1`, for which the composite z-score is 1.24.

In turn, `C=C(COC)C(=O)CC[C@@H](OC(=O)c1cccnc1)c1ccc(CO)o1` had a composite z-score of 1.18.

Consider `C=C[C@@H](COC(C)=O)N(Cc1ccc([N+](=O)[O-])cc1)S(=O)(=O)c1ccc(Br)cc1`, for which the composite z-score stood at 0.631.

With `O=C1O[C@@H](c2ccccc2)[C@@H](c2ccccc2)N2[C@@H](c3ccc(O)cc3)[C@]3(C(=O)Nc4ccc(C#CC5(O)CCCCCC5)cc43)[C@@H](C(=O)N3CCCCCCC3)[C@H]12`, the composite z-score is 1.47.

With `COC(=O)C[C@@H]1C[C@H](C)[C@]2(O1)C(=O)N(Cc1ccccc1)c1ccc(NC(C)=O)cc12`, the composite z-score worked out at 0.431.

Take `CC(C)(C)N1CC=CC23O[C@@H]4C=CCOC(=O)[C@@H]4[C@H]2C(=O)N(CCCCCO)[C@@H]3C1=O` (stereo partly specified): the composite z-score was -0.889.

`C=CCN1C(=O)[C@]2(O[C@H](CCO)[C@@H]([Si](C)(C)c3ccc(OC)cc3)[C@@H]2C)c2cc(NC(=O)[C@H](C)O)ccc21` came in with a composite z-score of 0.222.

With `C=CC(=C)C1=CCO[C@@H]1[C@H]1CCCN1S(=O)(=O)c1ccccc1[N+](=O)[O-]`, the composite z-score was determined as 0.976.

In turn, `COc1ccc(NN2C(C(O)c3ccc(OC)c(OCc4ccccc4)c3)C=CC3C(=O)N(C4CCCCC4)C(=O)C32)cc1` (stereo unspecified) displayed a composite z-score of 1.29.

Compound `[N-]=[N+]=NCc1ccccc1[C@@H]1OC(c2ccc(OCCCO)cc2)=N[C@]1(Cc1ccccc1)C(=O)N1CCCCC1` had a composite z-score of 1.41.

`CC(C)(C)N1CC=CC23O[C@@H]4/C=C\CCCOC(=O)C4[C@H]2C(=O)N(CCO)[C@@H]3C1=O` (stereo partly specified) registered a composite z-score of -0.993.

`O=C1O[C@H](c2ccccc2)[C@H](c2ccccc2)N2[C@H]1[C@@H](C(=O)O)[C@]1(C(=O)Nc3ccc(C#CC4=CCCCC4)cc31)[C@H]2c1ccc(OCCO)cc1` returned a composite z-score of 1.26.

As to `COC(=O)C[C@H]1O[C@]2(C(=O)N(Cc3ccccc3)c3ccc(NC(C)=O)cc32)[C@@H](C)[C@@H]1[Si](C)(C)c1ccc(OC)cc1`, the composite z-score amounted to 0.528.

In the case of `CC(C)CNC(=O)[C@@H]1c2ccccc2C(=O)N(Cc2cc(C(F)(F)F)cc(C(F)(F)F)c2)[C@H]1c1ccc(CO)cc1`, the composite z-score is -0.137.

Take `COc1ccccc1CN1C(=O)c2ccccc2[C@@H](C(=O)NCCN2CCOCC2)[C@@H]1c1ccc(CO)cc1`: the composite z-score was 0.912.

Compound `NCCCCCCNC(=O)[C@H]1C[C@H]2C(=O)NCC(=O)N2[C@H]1c1cccc(OCCO)c1` displayed a composite z-score of 1.24.

`COCCOC(=O)N1C(=O)[C@@]2(c3ccccc31)[C@H](C(=O)NC[C@H](O)c1ccccc1)[C@H]1C(=O)O[C@H](c3ccccc3)[C@H](c3ccccc3)N1[C@@H]2c1ccc(OCCO)cc1` came in with a composite z-score of 1.47.

`CC(C)N1CC=CC23O[C@@H]4C=CCOC(=O)[C@@H]4[C@H]2C(=O)N(CCO)[C@@H]3C1=O` (stereo partly specified) showed a composite z-score of -0.22.

`COC(=O)[C@@]1(Cc2ccccc2)[C@H]2c3cc(C(=O)N4CCCC4)n(C)c3C[C@H]2CN1C(=O)c1ccccc1`: the composite z-score came to 0.725.

As for `O=C1[C@]2(CO)C=C(Br)[C@@H](C[C@@H]2c2ccccc2)[C@@]12CO2`, the composite z-score is 0.518.

In turn, `CCCCC(O)C1C=CC2C(=O)N(C3CCCCC3)C(=O)C2N1Nc1ccc(OC)cc1` (stereo unspecified) had a composite z-score of 1.19.

Compound `COc1ccc(C(O)C2C=CC3C(=O)N(c4ccccc4)C(=O)C3N2Nc2ccc([N+](=O)[O-])cc2)cc1OCc1ccccc1` (stereo unspecified) gave a composite z-score of 0.508.

In turn, `Cc1ccc(S[C@]2(C(=O)NCc3ccccc3)CC(=O)N(Cc3ccccc3)[C@@H]2c2ccc(CO)cc2)cc1` had a composite z-score of -0.211.

On to `C=C(COC)/C(=C/C[C@H](OC(=O)c1ccncc1)c1cccc(OCCO)c1)c1cc(C(=O)OC)ccc1OC`, for which the composite z-score came to 0.127.

In the case of `COC(=O)[C@@]1(Cc2ccccc2)[C@H]2c3cc(C(=O)N(C)C)n(Cc4cc(C)n(C)n4)c3C[C@H]2CN1C(=O)c1ccccc1`, the composite z-score is 0.229.

`COC(=O)[C@@]1(Cc2ccccc2N=[N+]=[N-])COC(c2ccc(OCCCO)cc2)=N1` gave a composite z-score of 1.27.

Turning to `CN1CCC(CCCO)=CC1c1ccc(CN2CCCC2)cc1` (stereo unspecified), the composite z-score was determined as 1.42.

Turning to `CC(=CC1CCCCC1)[C@@H](NC(=O)c1ccc(C(F)(F)F)cc1)c1ccc(-c2ccccc2)cc1`, the composite z-score was -0.136.

For the origin of these results see PubChem BioAssay.
